# Source: PubChem BioAssay (NCATS)
# Results filed as inconclusive are left out. Active and inactive are the calls of the source. Unless noted, calls follow the shape of the dose curve; as a rule, active = well fitted curve in the direction sought with a large enough effect; inconclusive = small, poorly fitted or top-dose-only effect, or another doubt; inactive = no such curve, though single readings can be large; an effect the other way counts as inactive or inconclusive.
# Assays:
# [1] = target: Lysosomal acid glucosylceramidase (Homo sapiens) (UniProt P04062); test: Glucocerebrosidase-p2 (AID 348; in the data active = potency below about 10 µM; also: potency is read from the fitted curve at half-maximal effect); conditions: purified GBA, blue fluorogenic substrate, 40 min
# Method in brief: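 Normal human glucocerebrosidase (0.2 nM) with blue fluorogenic substrate (80 uM final) in citrate/phosphate pH 5.9 with 10mM sodium taurocholate, 0.01% tween-20; 40 min RT, NaOH/glycine stop; fluorescence Ex 365/Em 440; AC50 from a titration from 0.6 nM upwards.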
# [2] = AP1 Signaling Pathway (AID 357; active = well fitted curve in either direction with a large enough effect, not every such curve was filed as active;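 also: ME-180 reporter cells stimulated with EGF at its EC50 level; % is scaled to controls: 0 for no effect and ±100 for the full control effect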); conditions: ME-180 AP-1-bla reporter, EGF-induced, beta-lactamase ratio, 5 h; at 7.69 µM (top of the series) unless noted
# Method in brief: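 Cells are seeded overnight, exposed to compound titrations and an EC50 level of EGF for 5 hours at 37 °C, then loaded with CCF4 dye for 2.5 hours. Beta-lactamase activity under the AP-1 element is read as a blue/green ratio.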
# [3] = target: Cytochrome P450 1A2 (Homo sapiens) (UniProt P05177); test: p450-cyp1a2 (AID 410; calls by dose curve; also: potency is read from the fitted curve at half-maximal effect;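 as to activity change, negative = inhibition: -100% = full effect of reference inhibitor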); conditions: recombinant CYP1A2, luciferin-ME demethylation, luminescence; series mostly up to 57 µM
# Method in brief: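 O-Demethylation of luciferin 6' methyl ether by human CYP1A2 is monitored as luciferase luminescence. Substrate sits at Km (100uM); enzyme is 20nM. Values are scaled to 57 uM furafylline as maximal inhibition.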
# [4] = NFAT Signaling Pathway (AID 444; active = well fitted curve in either direction with a large enough effect, not every such curve was filed as active;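 also: carbachol stimulus at about its EC50 of 1 µM final; % is scaled to controls: 0 for no effect and ±100 for the full control effect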); conditions: Jurkat NFAT-bla M1, carbachol, beta-lactamase ratio, 5 h; at 7.69 µM (top of the series) unless noted
# Method in brief: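 Jurkat cells carrying an NFAT-driven β-lactamase reporter and co-transfected muscarinic M1 receptor were treated with compound plus carbachol (1 uM final, an EC50 level) for 5 h at 37 °C. CCF4 loading followed for 1 h at RT; 460/530 nm ratio gave %activity.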
# [5] = Stat Signaling Pathway (AID 446; active = well fitted curve in either direction with a large enough effect, not every such curve was filed as active;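 also: ME-180 cervical cancer cells given 40 pM IL-6 alongside compound; SIE-controlled beta-lactamase reporter measured as 460/530 nm FRET emission ratio; % is scaled to controls: 0 for no effect and ±100 for the full control effect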); conditions: ME-180 SIE beta-lactamase reporter, IL-6 stimulated, 5 h; at 7.69 µM (top of the series) unless noted
# Method in brief: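 Emission at 460 and 530 nm (excitation 405 nm) reports SIE-controlled beta-lactamase in ME-180 cells. Cells received compound with 40 pM IL-6 for 5 hrs at 37 C; data scaled between 300 pM IL-6 and 125 nM JAK-inhibitor controls.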
# [6] = target: Glucocorticoid receptor (Homo sapiens) (UniProt P04150); test: GR-GFP Redistribution (AID 450;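 active = compounds whose dose series gives a full or clear partial fitted curve of increased nuclear translocation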; also: potency is read from the fitted curve at half-maximal effect); conditions: U2OS GR-GFP nuclear translocation, laser cytometry, 2 h
# [7] = target: Glucocorticoid receptor (Homo sapiens) (UniProt P04150); test: GR-EFC Redistribution (AID 451; calls by dose curve; also: potency is read from the fitted curve at half-maximal effect); conditions: CHO-K1 GR-EFC translocation, beta-gal luminescence, 2 h
# Method in brief: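 CHO-K1 cells stably expressing nuclear-localized β-gal enzyme acceptor and GR fused C-terminally to the enzyme donor fragment; ligand-driven nuclear translocation restores β-gal by complementation. Compounds titrated up to 46 uM final, 2 h at 37 °C; luminescence read.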
# [8] = target: Mitogen-activated protein kinase 10 (Mus musculus) (UniProt Q61831); test: JNK3 AlphaScreen Assay (AID 530; active = well fitted curve in either direction with a large enough effect, not every such curve was filed as active;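 also: kinase came from lysate of stimulated human HepG2 cells; signal reports phosphorylation of biotinylated GST-cJun 1-79 at Ser73 with 10 µM ATP; % is scaled to controls: 0 for no effect and ±100 for the full control effect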); conditions: JNK3 lysate, c-Jun phosphorylation; series mostly up to 57.1 µM
# Method in brief: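 Phosphorylation of biotinylated GST-cJun(1-79) at Ser73 is measured by AlphaScreen proximity luminescence. Enzyme is JNK3 in HepG2 lysates activated with interleukin-1beta and tumor necrosis factor alpha; ATP is 10 uM final.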
# [9] = target: Cytochrome P450 2C19 (Homo sapiens) (UniProt P33261); test: qHTS Assay for Inhibitors and Substrates of Cytochrome P450 2C19 (AID 899); conditions: recombinant CYP2C19, luciferin-H EGE luminescence; series mostly up to 57.1 µM; also: potency is read from the fitted curve at half-maximal effect; nearly all actives have a fitted effect of over 60% in size
# Method in brief: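 In 50mM KPO4, the reaction held 5nM enzyme and KM-level (10uM) Luciferin-H EGE; it ran 60 min at 37C after NADPH regeneration and a 10 min compound preincubation. Luminescence values were scaled to 57uM ketoconazole as complete inhibition.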
# [10] = Confirmation and Secondary Assay for Modulators of Hemoglobin Beta Chain Splicing at IVS2 654 locus (AID 910); conditions: HeLa EGFP-654 splicing reporter, GFP fluorescence, 48 h; series mostly up to 38.3 µM;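 also: per-well total GFP intensity by laser scanning cytometry after 2-day treatment; % of control where 0% means no effect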
# Method in brief: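 HeLa cells stably carrying EGFP interrupted by mutant beta-globin IVS2-654 intron (CMV-driven) were treated with compound for 2 days at 37C; corrected splicing was scored as total peak GFP intensity per well (488 nm excitation, 500-520 nm emission).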
# [11] = Confirmation and Secondary Assay for Modulators of Hemoglobin Beta Chain Splicing at IVS2 705 locus (AID 930); conditions: HeLa EGFP-705 splicing reporter, GFP fluorescence, 48 h; series mostly up to 38.3 µM;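 also: HeLa cells stably expressing the EGFP-705 splicing reporter; % of control where 0% means no effect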
# Method in brief: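 HeLa cells stably carrying EGFP interrupted by mutant beta-globin IVS2-705 intron (CMV-driven) were seeded at 500 cells/well, treated next day with compound for 2 days at 37C; corrected splicing restores EGFP, read as total peak GFP intensity per well.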
# [12] = qHTS Assay for Lipid Storage Modulators (AID 1519; calls by dose curve); conditions: Drosophila S3 cells, BODIPY lipid droplet/cell ratio, laser cytometry, cells loaded with oleic acid; for activity change, negative = inhibition: at 57.5 µM (top of the series)
# Method in brief: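 Cells seeded at 5,000 per well were treated with compounds over a concentration series and loaded with oleic acid (400 uM, as added). Lipid droplet fluorescence (488 nm excitation, 500-530 nm channel) was read by laser-scanning cytometry and normalized to 20 uM Triacsin C.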
# [13] = target: Ubiquitin carboxyl-terminal hydrolase 1 (Homo sapiens) (UniProt O94782); test: Inhibitors of USP1/UAF1: Pilot qHTS (AID 504865); conditions: purified USP1/UAF1, Ub-rhodamine cleavage fluorescence; series mostly up to 54.9 µM;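 also: rhodamine fluorescence freed from ubiquitin-rhodamine substrate followed over time; top concentration of the series differs between compounds; % is scaled to controls: 0 for no effect and ±100 for the full control effect; nearly all actives have a fitted effect of over 35% in size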
# Method in brief: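 Enzyme-free wells gave the negative control, while test wells held 1nM USP1/UAF1 preincubated with compound for 15 min at room temperature. Ub-Rho at 150nM final started the reaction, and fluorescence at 480/540 nm was recorded kinetically.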
# [14] = Primary qHTS for small molecule stabilizers of the endoplasmic reticulum resident proteome: Secreted ER Calcium Modulated Protein (SERCaMP) assay (AID 1508630); conditions: SH-SY5Y GLuc-SERCaMP (Gaussia luciferase released on ER calcium loss) secretion, thapsigargin, luminescence; series mostly up to 38.4 µM; also: % is scaled to controls: 0 for no effect and ±100 for the full control effect
# Method in brief: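 The SH-SY5Y reporter protocol was run at 3 concentrations up to 38.3 uM (primary) or 11 concentrations (follow-up): 16 h compound, 100 nM thapsigargin for 4 h, then extracellular luciferase luminescence.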
# [15] = target: Cytochrome P450 3A4 (Homo sapiens) (UniProt P08684); test: qHTS Assay for Inhibitors and Substrates of Cytochrome P450 3A4 (AID 884); conditions: recombinant CYP3A4, Luciferin-PPXE luminescence; series mostly up to 57.1 µM; also: potency is read from the fitted curve at half-maximal effect; nearly all actives have a fitted effect of over 50% in size
# Method in brief: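 Luminescent readout of luciferin produced by CYP3A4 (20 nM) dealkylation of Luciferin-PPXE, 25 uM (its KM). NADPH-driven reaction ran 60 min at RT after 10 min compound preincubation; data scaled to 57 uM ketoconazole as 100% inhibition.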
# [16] = target: Cytochrome P450 3A4 (Homo sapiens) (UniProt P08684); test: qHTS Assay for Activators of Cytochrome P450 3A4 (AID 885); conditions: recombinant CYP3A4, Luciferin-PPXE luminescence, 60 min; series mostly up to 57.1 µM; also: nearly all actives have a fitted effect of over 65% in size
# Method in brief: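 Activators are scored by enhanced luminescence from CYP3A4 conversion of luciferin-PPXE (25uM, equal to KM) to luciferin, after 60 min at RT with an NADPH-regenerating system.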
# [17] = target: 3',5'-cyclic-AMP phosphodiesterase 4B (Homo sapiens) (UniProt Q07343); test: qHTS Assay for Inhibitors of PDE-IV (AID 607; active = well fitted activation curve with a large enough effect in the main read-out, with a control signal flat, not every such curve was filed as active; also: % of control where 0% means no effect); conditions: HEK293 ACTOne CNG channel cells, membrane potential fluorescence; series mostly up to 22.9 µM
# Method in brief: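 The readout is membrane depolarisation from a cAMP-sensing CNG channel, detected with a potential dye at ex 535/em 590. Cells were HEK293-derived (endogenous PDE-IV) at 1000 cells/well, titrated up to 22.9 uM final.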
# [18] = qHTS Assay for Identification of Small Molecule Agonists for Hypoxia Response Element Signaling Pathway (AID 914; active = well fitted activation curve with a large enough effect in the signal ratio, with a control signal flat, not every such curve was filed as active; the % refers to the signal ratio; also: % of control where 0% means no effect); conditions: ME-180 HRE-bla reporter, beta-lactamase ratio, CoCl2, 17 h; activation: stronger effect = higher value
# Method in brief: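 ME-180 cells carrying an HRE-driven beta-lactamase reporter were treated with compounds in a titration series plus an EC50 level of CoCl2 for 17 h at 37 degrees Celsius; CCF4 readout as the 460nm/530nm ratio gave AC50 values.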
# [19] = measured here: cell count channel max response
# [20] = measured here: lipid channel max response
# 3',5'-cyclic-AMP phosphodiesterase 4B (Homo sapiens), sequence (Q07343 whole entry, looked up): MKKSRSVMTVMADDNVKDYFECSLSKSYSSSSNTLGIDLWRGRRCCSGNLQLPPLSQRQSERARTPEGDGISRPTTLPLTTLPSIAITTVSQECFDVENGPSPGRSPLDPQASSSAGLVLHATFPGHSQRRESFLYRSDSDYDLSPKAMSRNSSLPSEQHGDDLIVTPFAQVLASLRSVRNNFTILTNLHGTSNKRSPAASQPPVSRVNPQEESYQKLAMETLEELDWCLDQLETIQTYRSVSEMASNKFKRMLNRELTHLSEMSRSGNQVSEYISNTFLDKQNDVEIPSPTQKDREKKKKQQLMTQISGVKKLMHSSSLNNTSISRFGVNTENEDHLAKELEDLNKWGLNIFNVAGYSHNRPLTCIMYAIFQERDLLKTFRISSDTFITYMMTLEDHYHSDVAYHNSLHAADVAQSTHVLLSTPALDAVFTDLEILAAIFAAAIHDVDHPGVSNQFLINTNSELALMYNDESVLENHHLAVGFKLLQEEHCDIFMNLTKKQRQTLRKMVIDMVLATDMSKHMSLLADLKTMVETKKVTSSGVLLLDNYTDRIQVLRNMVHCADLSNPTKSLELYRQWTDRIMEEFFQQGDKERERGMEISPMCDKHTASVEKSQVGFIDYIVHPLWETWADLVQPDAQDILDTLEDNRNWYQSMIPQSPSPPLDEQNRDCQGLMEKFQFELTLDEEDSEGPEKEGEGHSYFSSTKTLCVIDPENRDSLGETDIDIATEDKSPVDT
# Ubiquitin carboxyl-terminal hydrolase 1 (Homo sapiens), sequence (O94782 whole entry, looked up): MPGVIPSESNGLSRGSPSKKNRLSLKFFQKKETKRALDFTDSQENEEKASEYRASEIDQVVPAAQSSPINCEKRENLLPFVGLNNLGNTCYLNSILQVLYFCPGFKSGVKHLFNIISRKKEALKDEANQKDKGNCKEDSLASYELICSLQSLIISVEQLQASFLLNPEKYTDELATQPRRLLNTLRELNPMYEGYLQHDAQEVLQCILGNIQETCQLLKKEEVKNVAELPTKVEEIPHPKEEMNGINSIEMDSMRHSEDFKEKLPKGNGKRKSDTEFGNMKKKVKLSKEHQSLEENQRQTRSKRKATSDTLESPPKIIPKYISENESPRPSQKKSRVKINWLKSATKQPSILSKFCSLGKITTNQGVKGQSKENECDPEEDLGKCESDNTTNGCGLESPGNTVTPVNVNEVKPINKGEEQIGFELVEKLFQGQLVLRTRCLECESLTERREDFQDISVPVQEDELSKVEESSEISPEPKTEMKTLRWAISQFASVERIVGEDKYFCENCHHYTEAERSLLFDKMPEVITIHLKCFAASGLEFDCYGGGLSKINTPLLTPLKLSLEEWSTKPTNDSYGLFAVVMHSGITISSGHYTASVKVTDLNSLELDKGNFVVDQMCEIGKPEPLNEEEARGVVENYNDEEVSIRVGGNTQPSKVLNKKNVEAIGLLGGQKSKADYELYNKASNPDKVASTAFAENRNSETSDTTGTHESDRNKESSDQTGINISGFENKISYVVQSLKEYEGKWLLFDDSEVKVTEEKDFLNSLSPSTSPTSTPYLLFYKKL
# Cytochrome P450 1A2 (Homo sapiens), sequence (P05177 whole entry, looked up): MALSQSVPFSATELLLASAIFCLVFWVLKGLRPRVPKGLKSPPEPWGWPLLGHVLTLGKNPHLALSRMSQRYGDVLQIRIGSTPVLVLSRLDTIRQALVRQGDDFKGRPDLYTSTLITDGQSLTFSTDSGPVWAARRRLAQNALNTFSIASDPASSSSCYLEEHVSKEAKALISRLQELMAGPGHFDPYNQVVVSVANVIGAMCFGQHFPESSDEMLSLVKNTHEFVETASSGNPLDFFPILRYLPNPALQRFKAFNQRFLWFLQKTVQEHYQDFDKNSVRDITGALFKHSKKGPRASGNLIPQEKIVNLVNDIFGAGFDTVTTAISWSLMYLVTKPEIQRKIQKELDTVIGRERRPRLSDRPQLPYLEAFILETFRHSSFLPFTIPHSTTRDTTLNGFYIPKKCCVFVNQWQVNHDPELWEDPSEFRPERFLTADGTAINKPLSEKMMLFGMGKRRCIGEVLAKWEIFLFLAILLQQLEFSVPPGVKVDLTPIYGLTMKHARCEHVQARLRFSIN
# Glucocorticoid receptor (Homo sapiens), sequence (P04150 whole entry, looked up, the tested form may be a part): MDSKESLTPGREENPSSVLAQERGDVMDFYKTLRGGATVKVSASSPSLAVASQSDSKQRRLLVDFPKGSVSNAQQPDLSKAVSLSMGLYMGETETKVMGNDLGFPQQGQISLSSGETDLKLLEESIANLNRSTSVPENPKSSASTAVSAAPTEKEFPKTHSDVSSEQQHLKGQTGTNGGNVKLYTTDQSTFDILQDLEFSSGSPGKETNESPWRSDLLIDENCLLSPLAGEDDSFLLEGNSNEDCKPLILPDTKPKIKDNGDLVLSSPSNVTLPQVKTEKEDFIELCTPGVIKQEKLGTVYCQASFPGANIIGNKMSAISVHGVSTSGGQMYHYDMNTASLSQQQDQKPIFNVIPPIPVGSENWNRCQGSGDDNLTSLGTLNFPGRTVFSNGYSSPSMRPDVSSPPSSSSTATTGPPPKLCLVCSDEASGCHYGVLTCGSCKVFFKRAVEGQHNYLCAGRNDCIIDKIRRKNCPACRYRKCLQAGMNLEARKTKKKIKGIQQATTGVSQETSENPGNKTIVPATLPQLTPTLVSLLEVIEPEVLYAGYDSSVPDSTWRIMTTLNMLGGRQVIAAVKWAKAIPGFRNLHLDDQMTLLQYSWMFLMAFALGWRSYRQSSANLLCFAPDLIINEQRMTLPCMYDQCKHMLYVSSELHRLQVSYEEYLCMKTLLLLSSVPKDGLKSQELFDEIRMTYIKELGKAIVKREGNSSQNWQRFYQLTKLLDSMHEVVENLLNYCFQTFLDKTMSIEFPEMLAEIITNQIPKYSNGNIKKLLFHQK
# Cytochrome P450 3A4 (Homo sapiens), sequence (P08684 whole entry, looked up): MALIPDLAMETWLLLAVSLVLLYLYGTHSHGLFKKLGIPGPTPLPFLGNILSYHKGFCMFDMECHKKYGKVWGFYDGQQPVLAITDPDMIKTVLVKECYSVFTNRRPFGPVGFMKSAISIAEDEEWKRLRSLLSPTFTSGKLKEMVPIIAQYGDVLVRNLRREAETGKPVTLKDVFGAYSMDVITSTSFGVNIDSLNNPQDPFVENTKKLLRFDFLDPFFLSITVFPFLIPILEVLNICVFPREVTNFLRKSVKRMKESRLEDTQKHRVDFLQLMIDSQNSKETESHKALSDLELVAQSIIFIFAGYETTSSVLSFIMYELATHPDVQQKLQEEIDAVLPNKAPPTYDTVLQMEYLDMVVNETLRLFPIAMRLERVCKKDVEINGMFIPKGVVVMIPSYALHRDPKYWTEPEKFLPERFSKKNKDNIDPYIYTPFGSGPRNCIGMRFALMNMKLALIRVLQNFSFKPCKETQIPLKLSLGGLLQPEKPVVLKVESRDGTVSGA
# Lysosomal acid glucosylceramidase (Homo sapiens), sequence (P04062 whole entry, looked up): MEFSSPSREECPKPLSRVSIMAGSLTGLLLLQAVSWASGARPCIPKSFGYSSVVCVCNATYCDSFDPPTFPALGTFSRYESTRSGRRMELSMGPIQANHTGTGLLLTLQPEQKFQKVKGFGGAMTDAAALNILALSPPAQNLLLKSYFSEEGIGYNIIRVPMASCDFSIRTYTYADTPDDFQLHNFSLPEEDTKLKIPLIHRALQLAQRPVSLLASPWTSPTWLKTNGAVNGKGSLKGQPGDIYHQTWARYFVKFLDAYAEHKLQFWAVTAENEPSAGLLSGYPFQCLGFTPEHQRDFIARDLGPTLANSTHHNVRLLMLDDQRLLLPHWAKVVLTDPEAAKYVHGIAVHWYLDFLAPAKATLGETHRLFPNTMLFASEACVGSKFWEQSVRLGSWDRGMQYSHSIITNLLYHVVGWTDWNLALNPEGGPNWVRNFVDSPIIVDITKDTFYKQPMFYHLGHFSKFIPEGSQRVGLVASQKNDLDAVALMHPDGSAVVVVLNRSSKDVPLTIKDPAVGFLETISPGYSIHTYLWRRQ
# Cytochrome P450 2C19 (Homo sapiens), sequence (P33261 whole entry, looked up): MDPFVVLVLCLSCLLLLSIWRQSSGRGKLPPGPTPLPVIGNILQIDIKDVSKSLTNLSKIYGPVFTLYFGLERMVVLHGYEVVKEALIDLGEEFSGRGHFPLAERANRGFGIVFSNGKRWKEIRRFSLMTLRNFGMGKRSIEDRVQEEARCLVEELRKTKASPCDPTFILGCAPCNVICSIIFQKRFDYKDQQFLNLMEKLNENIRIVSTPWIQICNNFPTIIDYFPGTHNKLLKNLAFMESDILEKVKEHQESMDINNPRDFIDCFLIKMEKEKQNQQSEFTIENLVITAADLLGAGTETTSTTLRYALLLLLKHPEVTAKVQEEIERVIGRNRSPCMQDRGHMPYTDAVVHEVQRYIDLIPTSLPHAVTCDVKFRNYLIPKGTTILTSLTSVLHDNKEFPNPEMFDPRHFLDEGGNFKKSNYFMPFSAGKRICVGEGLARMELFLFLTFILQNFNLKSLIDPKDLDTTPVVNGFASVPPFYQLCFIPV
Compound,Potency [1],"activity change, negative = inhibition [2]",Potency [3],"activity change, negative = inhibition [4]","activity, negative = inhibition [5]",Potency [6],Potency [7],outcome [8],Potency [9],outcome [10],outcome [11],"activity change, negative = inhibition [12]","max response [12, 19]","max response [12, 20]",Potency [13],Potency [14],Potency [15],Potency [16],Potency [17],activation [18]
c1csc(CNc2ncncc2-c2ccc3c(c2)OCO3)c1,> 11.4 µM (inactive),-9.82% (inactive),0.2 µM (active),-6.2% (inactive),6.16% (inactive),> 46 µM (inactive),> 46 µM (inactive),inactive,0.794 µM (active),inactive,inactive,6.61% (inactive),0.346%,8.95%,inactive,inactive,,,,
COc1ccccc1-c1cc(NCc2cccnc2)ncn1,> 11.4 µM (inactive),-6.59% (inactive),0.316 µM (active),-4.97% (inactive),0.807% (inactive),> 46 µM (inactive),> 46 µM (inactive),inactive,,inactive,inactive,4.96% (inactive),9.53%,19.3%,inactive,inactive,5.01 µM (active),inactive,,
COc1ccccc1-c1nccc(-n2ccnc2)n1,> 11.4 µM (inactive),10.1% (inactive),0.158 µM (active),-2.21% (inactive),11.9% (inactive),> 46 µM (inactive),> 46 µM (inactive),inactive,,inactive,inactive,10.5% (inactive),15.1%,27.4%,inactive,inactive,1.58 µM (active),inactive,inactive,
Cc1noc(C)c1-c1cc(N(C)C)ncn1,> 11.4 µM (inactive),10% (inactive),3.16 µM (active),9.29% (inactive),16% (inactive),> 46 µM (inactive),> 46 µM (inactive),inactive,,inactive,inactive,8.35% (inactive),3.97%,11.9%,inactive,inactive,,,inactive,0.655% (inactive)
FC(F)(F)c1ccccc1-c1cc(N2CCNCC2)ncn1,> 11.4 µM (inactive),10.3% (inactive),5.01 µM (active),5.38% (inactive),3.09% (inactive),> 46 µM (inactive),> 46 µM (inactive),inactive,,inactive,inactive,9.89% (inactive),13.9%,24.8%,inactive,inactive,,,inactive,
Cc1cnc(CNc2ncncc2-c2ccccc2C(F)(F)F)cn1,> 11.4 µM (inactive),-6.17% (inactive),inactive,2.1% (inactive),-1.72% (inactive),> 46 µM (inactive),> 46 µM (inactive),inactive,,inactive,inactive,7.68% (inactive),18.6%,28.1%,inactive,inactive,,inactive,inactive,
Cc1cnc(CNc2ncncc2-c2ccccc2C#N)cn1,> 11.4 µM (inactive),8.99% (inactive),0.251 µM (active),-5.21% (inactive),-4.72% (inactive),> 46 µM (inactive),> 46 µM (inactive),inactive,,inactive,inactive,8.38% (inactive),14%,24.3%,inactive,inactive,,inactive,inactive,
Cc1ccccc1-c1cncnc1Nc1ccc(F)cc1,> 11.4 µM (inactive),15.1% (inactive),10 µM (active),3.46% (inactive),32.1% (inactive),> 46 µM (inactive),> 46 µM (inactive),inactive,5.01 µM (active),inactive,inactive,6.79% (inactive),-4.87%,2.59%,inactive,inactive,0.199 µM (active),inactive,,
Cc1cnc(CNc2ccnc(-c3ccccc3Cl)n2)cn1,> 11.4 µM (inactive),-1.45% (inactive),12.6 µM (active),-3.33% (inactive),7.09% (inactive),> 46 µM (inactive),> 46 µM (inactive),inactive,,inactive,inactive,7.03% (inactive),7.84%,16.2%,inactive,inactive,,inactive,inactive,
COc1ccccc1-c1cncnc1NCCc1cnc[nH]1,> 11.4 µM (inactive),1.24% (inactive),1.26 µM (active),3.21% (inactive),-11.6% (inactive),> 46 µM (inactive),> 46 µM (inactive),inactive,0.0794 µM (active),inactive,inactive,11.3% (inactive),12.9%,26.1%,inactive,inactive,0.398 µM (active),inactive,inactive,
